A selection: hits, their analogues and other compounds. The true share with any hit is near 2.2%.
KLK7 zymogen act – activates the human kallikrein-7 zymogen. AID 652039. purified proKLK7, EDANS-DABCYL substrate fluorescence; 100% is mature enzyme control, 0% vehicle. 370,000 tested, 0.9% active. activation, % at 7 µM;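 active means activation above the mean of all tested compounds plus 3 SD, computed per campaign excluding outliers beyond control limits, cut at about 13% in these data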
NPR2 activator – GC-B (human) receptor activation; 370,000 tested, 0.11% active; AID 1920062; activation, % at 10 µM; HEK293-GC-B cells, CNP EC30, cGMP TR-FRET; 0% at EC30 CNP, 100% saturating CNP; P20594;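 active means activation at 10 µM reaching about 35% in either raw or pattern-adjusted values, limit read from the data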
ADAM17 inh – inhibits human ADAM17; 370,000 tested, 0.83% active; P78536; AID 720648; inhibition, % at 6.95 µM; recombinant ADAM17, EDANS/DABCYL FRET peptide cleavage;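 active means inhibition above the mean of compounds lying between control limits plus 3 SD, set per campaign, cut at about 8.5% in these data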
Target sequence (P78536 215-824 limits assumed): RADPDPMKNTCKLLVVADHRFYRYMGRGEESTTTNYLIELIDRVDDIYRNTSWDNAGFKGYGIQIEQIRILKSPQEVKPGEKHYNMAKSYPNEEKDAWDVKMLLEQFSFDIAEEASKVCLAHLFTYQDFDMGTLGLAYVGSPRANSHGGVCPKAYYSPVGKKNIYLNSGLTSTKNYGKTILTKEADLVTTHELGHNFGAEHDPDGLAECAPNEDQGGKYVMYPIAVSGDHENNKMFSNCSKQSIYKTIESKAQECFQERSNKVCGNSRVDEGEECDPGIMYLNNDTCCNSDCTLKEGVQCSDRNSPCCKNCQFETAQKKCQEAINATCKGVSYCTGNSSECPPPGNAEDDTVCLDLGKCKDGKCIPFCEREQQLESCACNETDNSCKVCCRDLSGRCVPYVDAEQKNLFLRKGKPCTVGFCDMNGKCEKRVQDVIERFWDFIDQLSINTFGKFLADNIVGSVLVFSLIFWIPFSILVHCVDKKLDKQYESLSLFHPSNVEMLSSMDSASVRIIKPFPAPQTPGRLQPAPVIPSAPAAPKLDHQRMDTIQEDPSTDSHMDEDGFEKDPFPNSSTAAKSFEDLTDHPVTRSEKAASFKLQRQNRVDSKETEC
ADAM10 inh – ADAM10 inhibition, QFRET primary screen; inhibition, % at 7 µM; recombinant ADAM10, EDANS/DABCYL FRET peptide cleavage, 3 h; 370,000 tested, 0.62% active; AID 720582;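 active means inhibition above a per-campaign cutoff equal to the mean of compounds falling between control-based bounds plus 3 SD, cut at about 20% in these data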
NPR1 activator – GC-A (human) enzyme activation | P16066 | HEK293 GC-A cells, cGMP TR-FRET, EC30 ANP; 0% at EC30 ANP, 100% saturating ANP | activation, % at 10 µM | 370,000 tested, 0.14% active; in the data active means activation above about 40%
KLK7 act conf – proKLK7 activation, confirmation; shares compounds with KLK7 zymogen act; purified proKLK7, EDANS-DABCYL substrate fluorescence; scaled: vehicle 0, mature enzyme 100; activation, % at 7 µM; 3,200 tested, 68% active; AID 686949;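 active means activation, as change over the incubation, above the mean of all tested compounds plus 3 SD, cut at about 13% in these data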
EDANS-DABCYL int – counter-screen for kallikrein-7 activators: EDANS-DABCYL optical interference; AID 686952; shares compounds with KLK7 zymogen act; EDANS-DABCYL substrate fluorescence interference, no enzyme, 4 h; solvent 0%, active enzyme control 100%; activation, % at 7 µM; 3,200 tested, 80% active;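 active means activation above the all-compound mean plus 3 SD, ignoring values outside control-based bounds, cut at about 4.8% in these data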;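 further: value is the 4 h activation minus the activation read at time zero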
EDANS interf – counter-screen for kallikrein-7 activators: EDANS-DABCYL interference, dose response; EDANS-DABCYL peptide fluorescence interference, no enzyme; shares compounds with KLK7 zymogen act; EC50, µM; AID 720493; 250 tested, 20% active;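 active means compounds that raise the fluorescence signal in this interference counterscreen, with EC50 at or below 10 µM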;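 further: intact quenched peptide substrate alone read at 355 nm excitation and 520 nm emission; signal is fluorescence gain from T0 to T4 after four hours at room temperature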
Each line names hits and unclear results; the compound was inactive in the other large screens (follow-up assays come after a bar, where shown).

COC(=O)[C@]12C[C@H](CC(=O)NCc3ccc(OC)c(OC)c3)C(=O)N(Cc3cccc4ccccc34)C1=C[C@H](COCc1ccccc1)O[C@@H]2C	none
O=C(c1ccc(Cl)c(Cl)c1)N1CCC(Oc2cccnc2)CC1	none
Nc1ccc(-c2nc3ccc([N+](=O)[O-])cc3[nH]2)cc1	none
CCOC(=O)c1nn(-c2ccc(F)cc2)cc1O	none
CNc1cncc(-c2ccc(CN3CCOCC3)cc2)n1	KLK7 zymogen act 82.4 | KLK7 act conf 67.4 | EDANS-DABCYL int 77.9
CCOc1ccc(N(CC(=O)Nc2c(C)n(C)n(-c3ccccc3)c2=O)S(=O)(=O)c2ccc3c(c2)N(C(=O)C2CCC2)CC3)cc1	none
C=CCOc1ccccc1C1C2=C(CC(C)(C)CC2=O)Nc2c1c(=O)n(C)c(=O)n2C (configuration not stated)	none
NC(=O)Cn1cc(/C=N/NC(=O)c2ccc(Cn3cc(Cl)cn3)o2)c(-c2ccccc2)n1	KLK7 zymogen act 19.7 | KLK7 act conf inactive | EDANS-DABCYL int inactive
CC1CN(C2=Nc3cccc4cccc2c34)CC(C)O1 (configuration not stated)	KLK7 zymogen act 44.0 | KLK7 act conf inactive | EDANS-DABCYL int 5.7
COc1ccc(-c2cc(C(=O)OCc3ccccn3)c3ccccc3n2)cc1	KLK7 zymogen act 22 | KLK7 act conf inactive | EDANS-DABCYL int inactive
Cc1cccc(-c2cc(N3CCCN(C)CC3)n3nccc3n2)c1	KLK7 zymogen act 28.5 | KLK7 act conf inactive | EDANS-DABCYL int inactive
CCCNc1nc2nc3ccccn3c(=O)c2cc1C(=O)NCCN1CCOCC1	KLK7 zymogen act 26 | KLK7 act conf 21 | EDANS-DABCYL int 20
Cc1ccc2cc(S(=O)(=O)NCCC(=O)O)ccc2c1	none
O=C(Nc1ccc(Cl)cc1)C1CCCN1S(=O)(=O)c1cccc2cccnc12 (configuration not stated)	none
CNc1cncc(-c2ccc(S(C)(=O)=O)cc2)n1	KLK7 zymogen act 84.5 | KLK7 act conf 66.3 | EDANS-DABCYL int 65.5
O=C(NCc1ccccc1Cl)C1CCCN(c2nc3ccccc3o2)C1 (configuration not stated)	none
CC(C)(C)Nc1c(-c2ccc(O)cc2)nc2ccc(Cl)cn12	none
CC(=O)OCCn1c2nc(=O)[nH]c(=O)c-2nc2cc(C)c(C)cc21	KLK7 zymogen act 31.1 | KLK7 act conf 61.5 | EDANS-DABCYL int 70.7
CCCCCCCCN1C(=O)[C@@H](CC(=O)NCCCC)C[C@@]2(C(=O)OC)C1=C[C@H](COCc1ccccc1)O[C@@H]2C	none
CCOC(=O)c1c(-c2ccccc2)oc2ccc(OC(C)=O)cc12	none
COc1ccc(NS(=O)(=O)c2ccc(-n3nnc4ccccc43)c([N+](=O)[O-])c2)cc1	none
Cc1ccc(NC(=O)OCCCN2C(=O)CCC23CCC(C)CC3)cc1C (configuration not stated)	none
CN(C)c1ccc(-c2nc3ncc(Cl)cc3[nH]2)cc1	KLK7 zymogen act 17.1 | KLK7 act conf inactive | EDANS-DABCYL int 11.9
CC1CN(c2oc(-c3ccccc3Cl)nc2C#N)CC(C)O1 (configuration not stated)	none
CN(C)C(=O)NCCCC#Cc1ccccc1	none
Cc1c(C=O)c2ccccn2c1C(=O)c1ccccc1	none
O=C(c1ccc(Cl)cc1)N1CCc2c([nH]c3ccccc23)C1C(F)(F)F (configuration not stated)	none
Cc1ccccc1C(=O)N(C)[C@H]1C[C@H]2c3[nH]c4ccccc4c3CCN2C(=O)[C@H]1[C@H](C)O	KLK7 zymogen act 78.1 | KLK7 act conf 27.2 | EDANS-DABCYL int 27.1
COC(=O)c1ccc(-c2nc3ccccc3[nH]2)cc1	KLK7 zymogen act 43 | KLK7 act conf 79 | EDANS-DABCYL int 73
O=C(Cc1ccccc1Cl)Nc1ccc(S(=O)(=O)Nc2nccs2)cc1	none
Cc1c(O)ccc2c(CC(=O)N[C@@H](Cc3ccccc3)C(=O)O)cc(=O)oc12	KLK7 zymogen act 36.2 | KLK7 act conf 64.8 | EDANS-DABCYL int 61.3
CCNC(=O)c1cc2c(=O)n3cccc(C)c3nc2n(CCc2ccccc2)c1=N	none
CC(=O)Nc1ccc2c(COC(=O)[C@H](C)N3C(=O)C4CCCCC4C3=O)cc(=O)oc2c1 (some centres not stated)	KLK7 zymogen act 23.9 | KLK7 act conf inactive | EDANS-DABCYL int 4.7
Cc1ccc(C(=O)CCC(=O)OCC(=O)N(CC(C)C)c2c(N)n(Cc3ccccc3)c(=O)[nH]c2=O)cc1	none
CCOc1ccc(-n2c(SCC(=O)Nc3ccc(S(=O)(=O)Nc4cc(C)nc(C)n4)cc3)nnc2-c2ccco2)cc1	none
CCNc1nc(C)c(CN(C(C)=O)c2ccccc2)nc1C#N	KLK7 zymogen act 33 | KLK7 act conf 28 | EDANS-DABCYL int 24 | EDANS interf inactive
CCOC(=S)SCC(=O)N1CCc2cc(OC)c(OC)cc2C1C1C(=O)CC(C)(C)CC1=O (configuration not stated)	KLK7 zymogen act 25.8 | KLK7 act conf inactive | EDANS-DABCYL int inactive
Cc1c(O)ccc2c(CN3CCN(Cc4ccccc4)CC3)cc(=O)oc12	KLK7 zymogen act 46.0 | KLK7 act conf 78.2 | EDANS-DABCYL int 74.6
Nc1ccc2nc3c(c(Cl)c2c1)CCCC3	KLK7 zymogen act 14 | KLK7 act conf inactive | EDANS-DABCYL int inactive
COc1ccccc1NC(=O)CSc1nc2c(sc3ccccc32)c(=O)n1CCN(C)C	KLK7 zymogen act 16.0 | KLK7 act conf inactive | EDANS-DABCYL int inactive
COc1ccccc1N1CCN(C(=O)c2cc3c(C)nn(-c4ccccc4)c3s2)CC1	none
COc1ccc2oc(=O)c(C(=O)N3CCN(C(=O)c4ccccc4)CC3)cc2c1	KLK7 zymogen act 20.8 | KLK7 act conf 24.9 | EDANS-DABCYL int 15.8 | EDANS interf inactive
Cc1ccc(S(=O)(=O)NC(C(=O)Oc2ccc3c(C)c(Cl)c(=O)oc3c2)c2ccccc2)cc1 (configuration not stated)	KLK7 zymogen act 54.8 | KLK7 act conf 69.0 | EDANS-DABCYL int 78.1
O=C(NC1CCCCN(Cc2cccc(Cl)c2)C1=O)c1ccc2ccccc2c1 (configuration not stated)	none
C=CCN1[C@H](CC(C)C)COc2cc(N3CCCC3)ccc2S1(=O)=O	none
CC(O)(c1cccc(F)c1)c1nc(-c2cccc(F)c2)cs1 (configuration not stated)	none
O=C(Nc1ccc(NC(=O)c2cccs2)cc1)c1cccs1	KLK7 zymogen act 14 | KLK7 act conf 30 | EDANS-DABCYL int 22 | EDANS interf inactive
Cc1cc(=O)oc2c(CN3CCN(C)CC3)c(O)c(Cl)cc12	KLK7 zymogen act 58 | KLK7 act conf 76 | EDANS-DABCYL int 77

Compound activity from PubChem.
